According to the OligoGym collection:

molecular target: ORC1; experiment: pooled miR-30 sensor sort-seq; sequence = guide strand; conditions: shRNA
Further: reference of the scale not given here.

Row | Sequence | sensor-assay potency score (higher = more potent)
1 | TACAGCAGAAACATGCAGCCTC | 0.436
2 | TCATTTTTCAGATTCGTCGGTA | 0.261
3 | TAAGAGAGTCCAGTCTCTCTGG | -0.254
4 | TCAATCAACACAAACTGTCCAA | 0.619
5 | TTGCACATAGACTTGGTGGGGC | 0.793
6 | TTTACTATTACCTAGAAACCGA | -0.315
7 | TAGAGGTCGCTTCATTCTGGGC | -1.24
8 | TAGAGTCTGAAATCTCTGCTGC | 0.498
9 | TCTCGGTGGAACAACCTTCTGT | -0.225
10 | TTTTCGAAGCTGCAATTCGGGT | -1.44
11 | TTTCGATCCAACAAGGGCCTGC | 0.15
12 | TTTGGTAGTGCAGTTTTCGATC | -0.734

molecular target: ORM2; experiment: as above; conditions: shRNA

Row | Sequence | sensor-assay potency score (higher = more potent)
13 | TCATCGTCCAGGTAGGAACCAA | -0.639
14 | TGGAGTTATAGAAGCACTGGTT | -0.607
15 | TTATAGAAGCACTGGTTCTGGC | -0.114
16 | TAGAAGCACTGGTTCTGGCGGG | -0.234
17 | ATCAAGGTCTTGGTGTCCCTAA | -0.929
18 | TGGACATTCAGGTAACTGGAGT | -0.96
19 | GTGTACATGACATCTGACCTGG | -0.944
20 | TTCTTCTCATCGTCCAGGTAGG | -0.591
21 | TTATCCTTTTTCCAGTCGGTGT | -1.32
22 | TACATGACATCTGACCTGGGAA | -0.156
23 | TGTACATGACATCTGACCTGGG | 0.548
24 | TAAGGAACAGCAGGTGAGCAAC | -1.17
